Out of some 110,000 compounds screened, about 80 (0.07%) were called active.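 The calls were made as follows: active = inhibition above the mean of the plate negative controls plus 5 SD (cut at about 13% in these data); inactive = the rest.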 Shown is part of a subset that was picked to be rich in actives.
Test: inhibitors of macrophage phagocytosis, primary screen, imaging, J774A.1 cells, IgG beads (AID 1029);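 also: phagocytic index as fraction of beads internalized from green versus red external bead signal; plate controls were DMSO negative control for no effect and cytochalasin-D positive control for full effect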
Conditions: J774A.1 macrophage IgG-bead phagocytosis, at 5 µM, hits give high values

Row | Structure (SMILES) | inhibition
1 | S=C(NCCc1ccccc1)NCC1CCCO1 (stereo unspecified) | 2.03% (inactive)
2 | COc1ccc(NC(=S)NC2CCS(=O)(=O)C2)cc1 (stereo unspecified) | -3.06% (inactive)
3 | CCc1ccc(NC(=O)CC2C(=O)NCCN2C(=S)Nc2ccccc2)cc1 (stereo unspecified) | 0.25% (inactive)
4 | COC(=O)/C(=C1\Oc2ccc(C(C)(C)C)cc2S1)C(F)(F)F | 7.86% (inactive)
5 | CCCc1nc(SCC(=O)Nc2ccc(S(=O)(=O)N(C)C)cc2)c2ccccc2n1 | -8.66% (inactive)
6 | COC(=O)c1ccccc1NS(=O)(=O)c1ccc2[nH]c(=O)[nH]c2c1 | -2.75% (inactive)
7 | O=C(NNC(=S)NCc1ccccc1)c1ccc(OC(F)F)cc1 | -3.86% (inactive)
8 | O=C(CN1CCSCC1)N/N=C/c1ccc(F)cc1F | 117% (active)
9 | Cc1ccc(SCCC(=O)NC(C(C)C)C(C)C)cc1 | -6.42% (inactive)
10 | Cc1ccccc1N(C(=O)Cc1cccs1)C(C(=O)NC1CCCCC1)c1cn(C)nc1C (stereo unspecified) | -10.4% (inactive)
11 | Cc1ccc(C(=O)/C=C/Nc2ccc(S(=O)(=O)Nc3onc(C)c3C)cc2)cc1 | 4.08% (inactive)
12 | N=C1C(=O)OCC1c1ccccc1NC(=O)CN1CCCCC1 (stereo unspecified) | -1.24% (inactive)
13 | CC1CN(S(=O)(=O)c2ccc(C(=O)Nc3sccc3C(N)=O)cc2)CC(C)O1 (stereo unspecified) | -5.22% (inactive)
14 | Cc1cc(C(=O)NNC(=S)NC(C)c2ccccc2)cs1 (stereo unspecified) | -2.01% (inactive)
15 | CC(CC(=O)N1CCN(c2ccccc2)CC1)c1ccccc1 (stereo unspecified) | -3.13% (inactive)
16 | COCCn1c(SCC(=O)Nc2ccc3c(c2)CCC3)nc2ccccc2c1=O | -6.84% (inactive)
17 | S=C(NCC1COc2ccccc2O1)Nc1ccc(Br)cc1 (stereo unspecified) | -5.67% (inactive)
18 | O=C(O)c1ccc2c(c1)C(=O)N(NC(=O)c1ccc(O)cc1)C2=O | -5.14% (inactive)
19 | O=C(/C=C/c1cccc([N+](=O)[O-])c1)NCCSCc1ccco1 | 6.74% (inactive)
20 | O=C(CN1CCc2ccccc21)NC(c1ccccc1)c1ccccc1 | -5.11% (inactive)
21 | COCCNc1cc(NCCOC)c([N+](=O)[O-])cc1[N+](=O)[O-] | -0.9% (inactive)
22 | CCS(=O)(=O)N1Cc2ccccc2CC1C(=O)Nc1nc2ccc(F)cc2s1 (stereo unspecified) | 7.2% (inactive)
23 | C/C(=N\N1CCN(Cc2ccc(C)cc2)CC1)c1ccco1 | -3.06% (inactive)

Row | Structure (SMILES) | inhibition
24 | COc1ccccc1OCc1ccc(C(=O)N2CCN(C)CC2)o1 | 0.11% (inactive)
25 | CC(C)(C)NCCCOc1ccc(Cl)cc1C(C)(C)C | -2.22% (inactive)
26 | COc1ccc(C)cc1NC(=O)C(OC(=O)c1cccc(S(=O)(=O)N(C)c2ccccc2)c1)c1ccccc1 (stereo unspecified) | -5.86% (inactive)
27 | CC1=C(C)CC(C(=O)NNC(=O)c2csc3c2CCC(C(C)(C)C)C3)C(C(=O)O)C1 (stereo unspecified) | -3.56% (inactive)
28 | CC(=O)Nc1ccc(S(=O)(=O)NC2(C(F)(F)F)C(=O)Nc3c2c(=O)[nH]c(=O)n3Cc2ccccc2)cc1 (stereo unspecified) | -1.92% (inactive)
29 | Cc1ccc(Sc2ccncc2S(N)(=O)=O)cc1 | -3.16% (inactive)
30 | O=C(Nc1ccccc1Cc1ccccc1)c1ccc2c(c1)SC1=NS(=O)(=O)CCN12 | -3.83% (inactive)
31 | O=C(NC(=O)N1CCOCC1)c1ccccc1 | -2.51% (inactive)
32 | O=C(Cn1cc(C(F)(F)F)ccc1=O)N/N=C/c1ccc(Cl)cc1Cl | -1.82% (inactive)
33 | COc1ccc(S(=O)(=O)NC(C)C)cc1C(=O)NC1CCCCC1 | -3.85% (inactive)
34 | CC(OC(=O)c1ccccc1N1C(=O)C2C3CCC(C3)C2C1=O)C(=O)c1ccccc1 (stereo unspecified) | -1.86% (inactive)
35 | CCCn1c(=O)c2c(C(F)(F)F)cc(-c3cccs3)nc2n(CCC)c1=O | 1.31% (inactive)
36 | NC1=C([N+](=O)[O-])C(c2ccccc2)C2=C(CCCC2=O)O1 (stereo unspecified) | -3.95% (inactive)
37 | Cc1nn(Cc2ccc(F)cc2)c(C)c1NC(=O)c1cccnc1Cl | -2.17% (inactive)
38 | O=C(N/N=C/c1ccc2c(c1)OCO2)c1ccc(Cn2cc([N+](=O)[O-])cn2)o1 | -3.46% (inactive)
39 | CCC1CCc2c(sc(NC(C)=O)c2C#N)C1 (stereo unspecified) | -7.48% (inactive)
40 | COc1ccccc1-c1nnc(NC(=O)c2ccc3ncsc3c2)o1 | -6.06% (inactive)
41 | CCCCN(CC)C(=O)c1ccc2c(c1)OCO2 | 1.32% (inactive)
42 | O=C(NC(=S)Nc1cc(C(F)(F)F)ccc1N1CCOCC1)c1ccc(-c2cccc(Cl)c2)o1 | -11.9% (inactive)
43 | Cc1ccc(C(=O)NC(C)c2ccccc2)cc1Br (stereo unspecified) | -1.23% (inactive)
44 | COc1ccc([C@H]2[C@H](C(C)=O)N3N=Cc4ccccc4C3C23C(=O)OC(C)(C)OC3=O)cc1 (stereo partly specified) | 5.33% (inactive)
45 | CCCNC(=O)NC(=O)COC(=O)CC(NC(N)=O)c1ccc(Cl)cc1 (stereo unspecified) | -1.97% (inactive)
46 | COc1ccc(/C=N/NC(=O)c2ccc(Cl)cc2)cc1COC(C)=O | -2.06% (inactive)

Row | Structure (SMILES) | inhibition
47 | NC(=O)Nc1ccccc1C(=O)NCCc1ccccc1 | 2.64% (inactive)
48 | Cc1nc2c(C(=O)NCc3cccs3)cnn2c(C)c1Cc1ccc(F)cc1 | -10.6% (inactive)
49 | COC(=O)c1ccccc1NC(=S)NC(=O)c1ccccc1F | -2.31% (inactive)
50 | COCCNc1nc(N)c([N+](=O)[O-])c(NCCO)n1 | -3.97% (inactive)
51 | CCCCN(CC)C(=S)Nc1ccc2nc3n(c(=O)c2c1)CCCCC3 | -7.14% (inactive)
52 | CC(C)(C)C(=O)N1CCC[C@@]1(CO)C(=O)O | 0.17% (inactive)
53 | Cc1ccc(NC(=O)COC(=O)CCc2nc3ccccc3n2-c2ccccc2)c(C)c1 | -9.97% (inactive)
54 | Cc1ccc2c(c1)C1CN(C)CCC1N2C(=O)c1ccccc1NS(=O)(=O)c1ccc(F)cc1C (stereo unspecified) | -3.92% (inactive)
55 | O=C(CN1C(=O)/C(=C\c2ccccc2F)SC1=S)Nc1nc2ccccc2s1 | -11.3% (inactive)
56 | Cc1c(Cl)c([N+](=O)[O-])nn1CCCC(=O)Nc1cc(Cl)ccc1Cl | -3.17% (inactive)
57 | Cc1ccc(CC(=O)Nc2ccc(OC(F)F)c(Cl)c2)cc1C | -0.42% (inactive)
58 | COc1cc(C2C(N3C(=O)c4ccccc4C3=O)C(=O)N2c2ccc(C)c(C)c2)cc(OC)c1OC (stereo unspecified) | -9.54% (inactive)
59 | CCn1ncc(CNC(=O)C2(C)CC2(Br)Br)c1C (stereo unspecified) | -2.71% (inactive)
60 | COc1ccc(/C(C)=N/NC(=O)CCC(=O)Nc2ccc(Cl)cc2Cl)c(OC)c1 | 0.09% (inactive)
61 | CC(=O)Nc1ccc(/C(C)=N/NC(=O)CN(c2ccccc2Br)S(C)(=O)=O)cc1 | -1.53% (inactive)
62 | Cc1cccc(-c2nc3ccccc3c(=O)n2NC(=O)Cc2ccc(Cl)cc2)c1 | -9.34% (inactive)
63 | CCOC(=O)C1=C(C)NC(=S)NC1c1cccs1 (stereo unspecified) | -4.52% (inactive)
64 | Cc1cc(Cl)ccc1OCCCC(=O)NCc1ccncc1 | 1.98% (inactive)
65 | COC(C(=O)NCc1ccccc1C)c1ccccc1 (stereo unspecified) | -6.05% (inactive)
66 | Cc1nc(-c2ccccc2)cn2c1nc1ccccc12 | -5.21% (inactive)
67 | CC(=O)c1ccc(NC(=S)NC(=O)CC(C)C)cc1 | -4.19% (inactive)
68 | O=C(NNC(=O)c1cc2c(s1)CCCC2)c1ccccc1 | -4.32% (inactive)
69 | CC(=O)Nc1cccc(/C(C)=N/NC(=O)c2c(-c3ccccc3Cl)noc2C)c1 | -2.62% (inactive)

Row | Structure (SMILES) | inhibition
70 | O=C1CCCC(O)=C1N=Nc1ccc2ncsc2c1 | 105% [artifact] (active)
71 | COc1ccc(/C=C/C(=O)OCC(=O)NCc2cccs2)cc1OC | -8.33% (inactive)
72 | O=[N+]([O-])c1cccc(C2=NCCS2)c1 | 0.05% (inactive)
73 | CCCCOc1ccc(C(=O)N/C(=C/C=C/c2ccccc2)C(=O)N2CCOCC2)cc1 | -6.1% (inactive)
74 | Cc1ccc(NC(=O)CSCC(=O)NC2CCCCC2)cc1 | 6.8% (inactive)
75 | CN(C)C(CNC(=O)c1ccc(S(=O)(=O)NCc2ccco2)cc1)c1ccccc1 (stereo unspecified) | -2.95% (inactive)
76 | COc1cccc(NC(=S)NCc2ccco2)c1 | -4.01% (inactive)
77 | Cn1cnc(C(F)(F)F)c1-c1ccc([N+](=O)[O-])cc1 | -12.1% (inactive)
78 | Cc1ccc(N(Cc2cc3ccccc3[nH]c2=O)C(=O)c2cccs2)cc1 | 0.22% (inactive)
79 | O=C(c1cccs1)n1nc(NCc2ccccc2)nc1NCc1ccccc1 | -7.68% (inactive)
80 | O=C(/C=C/NCc1ccc(F)cc1)c1ccccc1 | -1.23% (inactive)
81 | C/C(=N\NC(=O)Cc1ccc(F)cc1)c1ccc(F)cc1 | -0.05% (inactive)
82 | Cc1ccc(CN2C(=O)N/C(=C/c3cc(C)n(-c4ccccn4)c3C)C2=O)cc1 | -12.6% (inactive)
83 | COC(=O)c1sc(N)c(C(=O)OC)c1COC(=O)CNS(=O)(=O)c1ccc(C)cc1 | -11.5% (inactive)
84 | Cc1ccccc1C1=NC(C(F)(F)F)(C(F)(F)F)c2c(n(-c3ccc(F)cc3)c(=O)[nH]c2=O)N1 | -2.94% (inactive)
85 | O=C(NC1CCN(Cc2ccccc2)CC1)c1c(F)cccc1F | 2.58% (inactive)
86 | C=CCn1c(SCc2ccc(Cl)c(Cl)c2)nnc1C(CO)NC(=O)c1ccc(OC)cc1 (stereo unspecified) | -2.58% (inactive)
87 | CC(C)C(=O)Nc1ccc(C(=O)NNC(=O)c2cccs2)cc1 | -0.44% (inactive)
88 | Cc1ccc(NC(=O)CC2S/C(=N/N=C3\CCCc4ccccc43)NC2=O)cc1 (stereo unspecified) | -6.09% (inactive)
89 | COc1ccc(C/C(C)=N/NC(=O)c2cc(C)oc2C)cc1 | -3.05% (inactive)
90 | CC(C)(C)C(=O)NC(NC(=S)Nc1ccc(S(N)(=O)=O)cc1)C(Cl)(Cl)Cl (stereo unspecified) | -10.5% (inactive)
91 | COc1cc(/C=C/C(=O)O)cc(S(=O)(=O)Nc2ccccc2SC)c1OC | -5.74% (inactive)
